According to PubChem BioAssay:
Activity calls are given as the source filed them.

Assays:
[1] = system: Plasmodium falciparum Sir2 (PF13_0152, Sir2A); experiment: Plasmodium falciparum Sir2A binding compounds – biochemical, small-molecule microarray, 635 nm fluorescence, primary screen (AID 1098); conditions: fluorescence 635 nm, higher = more signal;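 note: score merges spot fluorescence intensity with its signal-to-noise ratio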
[2] = probe aDKK1 binding to arrayed compounds – biochemical, biotinylated probe, 635/667 nm fluorescence, primary screen (AID 1099); conditions: small-molecule microarray, higher = more signal;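 note: score merges 667nm spot fluorescence with signal to noise across triplicate slides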
[3] = probe aCHRDL2 binding to arrayed compounds – biochemical, biotinylated probe, 635/667 nm fluorescence, primary screen (AID 1100); conditions: small-molecule microarray, higher = more signal
[4] = change in splice reporter luminescence, either direction, cell-based, HEK293, spliceosome inhibition project, primary screen (AID 1101); conditions: HEK293 splicing luciferase reporter, 24 h, higher = more signal, called active from +8 up or from −8 down;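 note: HEK293 cells carrying a splicing-competent luciferase reporter gene; test concentration not given here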
[5] = biological target: Fibroblast growth factor 10 (Homo sapiens) (UniProt O15520); experiment: compounds binding fibroblast growth factor 10 – biochemical, small-molecule microarray, 635 nm fluorescence, primary screen (AID 1102); conditions: FGF10 binding, fluorescence 635 nm, higher = more signal
[6] = system: glycogen synthase kinase-3 (GSK3A per assay name; protocol says GSK3B); experiment: compounds binding glycogen synthase kinase-3 – biochemical, small-molecule microarray, 635 nm fluorescence, GSK3A, primary screen (AID 1103); conditions: fluorescence 635 nm, higher = more signal; note: the record names both GSK3A and GSK3B
[7] = biological target: Epidermal growth factor receptor (Homo sapiens) (UniProt P00533); experiment: compounds binding epidermal growth factor receptor – biochemical, small-molecule microarray, 635 nm fluorescence, primary screen (AID 1104); conditions: EGFR binding, higher = more signal;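 note: score merges 667 nm emission intensity with spot signal to noise over triplicate slides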
[8] = biological target: Follistatin-related protein 3 (Homo sapiens) (UniProt O95633); experiment: compounds binding follistatin-related protein 3 – biochemical, small-molecule microarray, 635 nm fluorescence, primary screen (AID 1105); conditions: FSTL3 binding, higher = more signal;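 note: score merges emission near 667 nm and signal to noise per printed spot across three slides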
[9] = biological target: Dickkopf-related protein 1 (Homo sapiens) (UniProt O94907); experiment: small molecules binding DKK1 protein – biochemical, small-molecule microarray, 635 nm fluorescence scan, primary screen (AID 1106); conditions: higher = more signal;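 note: score merges emission near 667 nm with signal to noise over three replicate slides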
[10] = system: Inhibin beta A chain (activin A); experiment: small molecules binding activin A – biochemical, small-molecule microarray, 635 nm fluorescence scan, primary screen (AID 1107); conditions: INHBA, higher = more signal;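 note: mouse activin A protein probed at 4.33 µg/mL on printed slides; score merges bound-protein fluorescence near 667 nm with spot signal-to-noise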
[11] = system: Human papillomavirus type 1a protein E7 (residues 44-93); experiment: small molecules binding HPV E7 44-93 – biochemical, small-molecule microarray, residues 44-93, 635 nm fluorescence, primary screen (AID 1108); conditions: fluorescence 635 nm, higher = more signal;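 note: E7 fragment applied at 1 µg/mL in TBST for 1 h at 4 C; score combines spot fluorescence with its signal to noise ratio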
[12] = hepatitis C replication reporter changes, two-sided – Huh7 cells, luciferase reporter, HCV replication inhibitor project, primary screen (AID 1109); conditions: Huh7 HCV replicon luciferase reporter, 48 h; higher = more signal;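 note: huh7 hepatoma cells harbouring a luciferase neomycin HCV replicon reporter; luciferase luminescence as measure of HCV replicon replication; test concentration not given here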
[13] = biological target: Left-right determination factor 2 (Homo sapiens) (UniProt O00292); experiment: small molecules binding LEFTY2 protein – biochemical, small-molecule microarray, 635 nm fluorescence scan, primary screen (AID 1110); conditions: higher = more signal
[14] = biological target: Calmodulin-1 (Homo sapiens) (UniProt P0DP23); experiment: small molecules binding calmodulin-1 with EGTA – biochemical, small-molecule microarray, Cy5-labelled CALM1, profiling panel (AID 1111); conditions: Cy5-CALM1 binding fluorescence, higher = more signal;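 note: labelled calmodulin applied in Tris saline Tween buffer holding calcium plus EGTA and DTT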
[15] = biological target: Calmodulin-1 (Homo sapiens) (UniProt P0DP23); experiment: small molecules binding Ca-loaded calmodulin-1 – biochemical, small-molecule microarray, Cy5-labelled CALM1, plus calcium, artefact control for SMM control-protein annotation, profiling panel (AID 1112); conditions: Cy5-CALM1 binding fluorescence, higher = more signal;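 note: score merges spot fluorescence with signal to noise from triplicate slides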
[16] = probe aWnt5a binding to arrayed compounds – biochemical, biotinylated probe, 635/667 nm fluorescence, primary screen (AID 1113); conditions: small-molecule microarray, higher = more signal;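 note: score merges 667 nm fluorescence intensity with signal-to-noise per printed feature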
[17] = probe aShh binding to arrayed compounds – biochemical, biotinylated probe, 635/667 nm fluorescence, primary screen (AID 1114); conditions: small-molecule microarray, higher = more signal;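 note: probe is biotin-labelled aShh protein from a stem cell growth factor screen; measures binding of labelled protein to compounds printed on the slide; score merges feature fluorescence at 667 nm with signal-to-noise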
[18] = probe aNog binding to arrayed compounds – biochemical, biotinylated probe, 635/667 nm fluorescence, primary screen (AID 1115); conditions: small-molecule microarray, higher = more signal;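 note: probe is biotinylated aNog protein used at 0.15 µg/mL for 1 h at 4 C; z-score combines 667 nm fluorescence of each spot with its signal to noise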
[19] = biological target: Torsin-1A-interacting protein 1 (Homo sapiens) (UniProt Q5JTV8); experiment: compound microarray binding of lysate hLAP1 – cell lysate, small-molecule microarray, COS7 lysate, 635/667 nm fluorescence, primary screen (AID 1116); conditions: 635 nm fluorescence, higher = more signal
[20] = biological target: Alpha-bungarotoxin (Bungarus multicinctus) (UniProt P60615); experiment: compounds binding labelled alpha-BTX control protein – biochemical, small-molecule microarray, Alexa647 label, 635/667 nm fluorescence, artefact control for SMM control protein annotation, profiling panel (AID 1117); conditions: alpha-BTX-A647 binding fluorescence, higher = more signal
Sequence of Alpha-bungarotoxin (Bungarus multicinctus) (P60615 whole entry, looked up): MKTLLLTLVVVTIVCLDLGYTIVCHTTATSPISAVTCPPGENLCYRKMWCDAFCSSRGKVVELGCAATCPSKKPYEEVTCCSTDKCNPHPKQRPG

Sequence of Follistatin-related protein 3 (Homo sapiens) (O95633 whole entry, looked up): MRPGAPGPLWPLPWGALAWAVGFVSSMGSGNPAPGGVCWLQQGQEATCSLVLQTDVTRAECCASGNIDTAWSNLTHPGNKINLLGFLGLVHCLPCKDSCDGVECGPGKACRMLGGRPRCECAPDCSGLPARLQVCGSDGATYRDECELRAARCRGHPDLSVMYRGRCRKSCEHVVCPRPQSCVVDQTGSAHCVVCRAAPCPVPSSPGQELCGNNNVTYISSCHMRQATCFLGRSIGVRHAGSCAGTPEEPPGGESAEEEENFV
Sequence of Dickkopf-related protein 1 (Homo sapiens) (O94907 whole entry, looked up): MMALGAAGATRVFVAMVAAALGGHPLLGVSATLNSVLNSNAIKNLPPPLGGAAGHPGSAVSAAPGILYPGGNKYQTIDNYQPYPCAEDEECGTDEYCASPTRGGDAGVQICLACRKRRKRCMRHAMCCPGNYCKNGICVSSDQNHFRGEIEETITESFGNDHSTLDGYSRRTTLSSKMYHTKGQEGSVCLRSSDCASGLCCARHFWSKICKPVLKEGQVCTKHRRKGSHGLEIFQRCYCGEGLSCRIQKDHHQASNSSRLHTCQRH
Sequence of Torsin-1A-interacting protein 1 (Homo sapiens) (Q5JTV8 whole entry, looked up): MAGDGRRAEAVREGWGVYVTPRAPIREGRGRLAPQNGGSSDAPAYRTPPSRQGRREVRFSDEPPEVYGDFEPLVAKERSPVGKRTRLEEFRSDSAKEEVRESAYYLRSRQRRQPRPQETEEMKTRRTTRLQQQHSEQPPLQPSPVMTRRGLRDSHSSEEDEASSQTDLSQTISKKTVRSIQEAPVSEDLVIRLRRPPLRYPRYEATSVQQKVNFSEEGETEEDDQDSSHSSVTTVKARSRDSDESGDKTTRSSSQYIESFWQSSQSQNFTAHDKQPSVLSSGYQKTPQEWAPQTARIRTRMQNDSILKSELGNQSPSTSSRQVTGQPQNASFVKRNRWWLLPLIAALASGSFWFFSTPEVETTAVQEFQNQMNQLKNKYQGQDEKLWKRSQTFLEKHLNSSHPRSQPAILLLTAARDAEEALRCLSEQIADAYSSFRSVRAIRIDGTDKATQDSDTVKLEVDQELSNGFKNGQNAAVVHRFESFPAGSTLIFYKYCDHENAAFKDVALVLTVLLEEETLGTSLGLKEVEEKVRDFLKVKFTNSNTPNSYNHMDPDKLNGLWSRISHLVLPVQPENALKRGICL
Sequence of Left-right determination factor 2 (Homo sapiens) (O00292 whole entry, looked up): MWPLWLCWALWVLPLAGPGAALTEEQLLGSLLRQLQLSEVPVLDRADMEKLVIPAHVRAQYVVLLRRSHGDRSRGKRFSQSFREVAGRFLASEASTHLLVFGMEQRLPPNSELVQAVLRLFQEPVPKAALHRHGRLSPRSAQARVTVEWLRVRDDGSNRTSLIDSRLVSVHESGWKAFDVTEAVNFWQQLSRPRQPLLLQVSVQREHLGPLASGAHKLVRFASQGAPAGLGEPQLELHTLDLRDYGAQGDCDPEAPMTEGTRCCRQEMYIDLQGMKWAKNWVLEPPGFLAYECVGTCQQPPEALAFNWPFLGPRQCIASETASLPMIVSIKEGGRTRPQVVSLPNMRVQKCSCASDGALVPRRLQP
Sequence of Epidermal growth factor receptor (Homo sapiens) (P00533 whole entry, looked up): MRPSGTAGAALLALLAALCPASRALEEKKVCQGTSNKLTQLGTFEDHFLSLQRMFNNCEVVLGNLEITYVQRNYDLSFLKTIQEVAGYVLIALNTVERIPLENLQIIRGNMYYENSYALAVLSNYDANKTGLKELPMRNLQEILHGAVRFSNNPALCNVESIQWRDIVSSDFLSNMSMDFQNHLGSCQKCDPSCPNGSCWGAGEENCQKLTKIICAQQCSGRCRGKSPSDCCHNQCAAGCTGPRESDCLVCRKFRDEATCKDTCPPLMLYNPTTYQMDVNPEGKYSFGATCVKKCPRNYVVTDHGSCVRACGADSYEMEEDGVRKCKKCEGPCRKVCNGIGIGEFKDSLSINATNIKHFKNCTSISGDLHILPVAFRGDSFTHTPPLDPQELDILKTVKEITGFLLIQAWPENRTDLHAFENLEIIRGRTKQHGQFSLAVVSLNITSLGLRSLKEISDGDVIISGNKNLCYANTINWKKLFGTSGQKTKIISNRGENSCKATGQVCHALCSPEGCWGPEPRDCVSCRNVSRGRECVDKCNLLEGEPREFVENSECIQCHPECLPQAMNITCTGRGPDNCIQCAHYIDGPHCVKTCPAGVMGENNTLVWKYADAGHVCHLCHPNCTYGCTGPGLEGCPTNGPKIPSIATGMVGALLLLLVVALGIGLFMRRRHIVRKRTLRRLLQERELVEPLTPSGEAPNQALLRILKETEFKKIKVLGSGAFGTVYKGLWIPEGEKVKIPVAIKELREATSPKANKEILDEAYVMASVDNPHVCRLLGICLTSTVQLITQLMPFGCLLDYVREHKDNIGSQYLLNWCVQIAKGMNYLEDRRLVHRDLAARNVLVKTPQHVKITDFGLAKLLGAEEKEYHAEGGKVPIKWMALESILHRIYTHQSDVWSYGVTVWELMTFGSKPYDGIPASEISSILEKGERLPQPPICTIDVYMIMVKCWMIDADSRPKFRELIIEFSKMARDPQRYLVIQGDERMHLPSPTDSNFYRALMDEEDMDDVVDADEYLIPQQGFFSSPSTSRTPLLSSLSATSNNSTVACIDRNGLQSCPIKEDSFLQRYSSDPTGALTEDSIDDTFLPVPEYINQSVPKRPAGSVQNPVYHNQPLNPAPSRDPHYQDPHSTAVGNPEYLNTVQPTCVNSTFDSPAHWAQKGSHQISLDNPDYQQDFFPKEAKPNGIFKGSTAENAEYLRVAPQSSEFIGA
Sequence of Fibroblast growth factor 10 (Homo sapiens) (O15520 whole entry, looked up): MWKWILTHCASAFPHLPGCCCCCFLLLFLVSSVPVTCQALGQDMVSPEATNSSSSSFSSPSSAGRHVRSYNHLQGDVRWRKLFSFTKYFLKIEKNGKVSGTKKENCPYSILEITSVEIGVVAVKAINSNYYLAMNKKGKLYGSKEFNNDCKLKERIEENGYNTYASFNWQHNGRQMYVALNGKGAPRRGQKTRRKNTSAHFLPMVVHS

Row | Compound | composite z-score [1] | composite z-score [2] | composite z-score [3] | z-score [4] | composite z-score [5] | composite z-score [6] | composite z-score [7] | composite z-score [8] | composite z-score [9] | composite z-score [10] | composite z-score [11] | z-score [12] | composite z-score [13] | composite z-score [14] | composite z-score [15] | composite z-score [16] | composite z-score [17] | composite z-score [18] | composite z-score [19] | composite z-score [20]
1 | CCCCC(=C=CC[C@@H](O)c1ccc(OCCO)cc1)C[C@@H](O)c1cc(Cl)cc(Cl)c1O | 0.157 | 0.279 | 0.577 | -2 (inactive) | 0.697 | -0.167 | -0.723 | -0.0492 | -0.344 | 0.588 | -0.258 | -1.99 | -0.0836 | 0.863 | 0.83 | -0.124 | -0.221 | 0.342 | 0.497 | 0.166
2 | CC(C)(C)OC(=O)CC[C@@]1(C(=O)N2CCOCC2)N=C(c2ccc(OCCCO)cc2)O[C@@H]1c1ccccc1 | 1.12 | 1.33 | 1.36 | -1.17 (inactive) | 0.728 | 0.943 | -0.384 | -0.462 | -0.607 | 0.743 | 0.358 | -0.0126 | -0.26 | 2.08 | 1.31 | -0.0403 | 0.798 | 1.4 | 3.32 | 2.06
3 | COC(=O)c1c(CC[C@@H](CO)NC(=O)Nc2ccc(OC)cc2)oc(C(=O)Cc2ccccc2)c1C(=O)OC | 1.36 | 0.0707 | -0.0477 | -0.487 (inactive) | 0.394 | 0.618 | 0.0445 | 0.325 | 0.353 | 0.306 | 0.316 | 0.685 | 0.239 | -0.315 | -0.464 | -0.0445 | -0.138 | 0.068 | 0.333 | 0.655
4 | O=C(N1CCCCC1)[C@@]1(Cc2ccccc2)N=C(c2ccc(OCCCO)cc2)O[C@H]1c1ccccc1 | 1.43 | 1.26 | 1.31 | -1.96 (inactive) | 0.942 | 0.258 | -0.32 | 0.606 | 0.0474 | 0.766 | 0.73 | -2.94 | -0.458 | 2.45 | 1.09 | 0.801 | 0.106 | 1.9 | 2.95 | 3.12
5 | CO[C@H]1O[C@H](CO)[C@@H](OC(=O)Nc2ccccc2)[C@H](OC(=O)Nc2ccccc2-c2ccccc2)[C@@H]1OC(=O)Nc1ccccc1-c1ccccc1 | 1.36 | 0.318 | 0.464 | -1.05 (inactive) | 1.19 | 1.32 | 0.561 | 1.16 | 0.621 | 0.522 | 0.781 | -3.09 | 0.986 | 1.95 | 0.357 | 0.131 | 1.85 | 1.59 | 1.1 | 2.77
6 | COCCOC(=O)N1C(=O)[C@@]2(c3ccccc31)[C@H](C(=O)Nc1nc3ccccc3s1)[C@H]1C(=O)O[C@H](c3ccccc3)[C@H](c3ccccc3)N1[C@@H]2c1ccc(O)cc1 | 1.05 | 0.356 | 0.361 | -1.56 (inactive) | 0.998 | 1.29 | 0.534 | 0.775 | 0.709 | 0.927 | 1.1 | -2.04 | 1.02 | 1.74 | 1.07 | 0.0044 | 0.489 | 0.134 | 0.94 | 2.07
7 | CCOC(=O)C[C@H]1[C@H](OC(=O)c2ccc(-c3ccccc3)cc2)[C@@H](NC(=O)C2CCCCC2)c2cc(OCCCO)ccc2N1C(=O)c1ccc2ccccc2n1 | 0.13 | 0.414 | 0.111 | -1.65 (inactive) | 0.651 | 0.708 | 0.0502 | 0.392 | 1.12 | -0.167 | 1.19 | -0.241 | 0.197 | 1.24 | 0.854 | 0.0102 | -0.0133 | 0.037 | 0.729 | 0.608
8 | CCCCCN1CC=CC23O[C@@H]4/C=C\CCC(C)OC(=O)C4[C@H]2C(=O)N(CCCO)[C@@H]3C1=O (stereo not given in full) | 0.936 | -0.212 | 0.183 | -0.246 (inactive) | -0.753 | -0.723 | -1.36 | -1.24 | -0.543 | 0.797 | -0.93 | -0.333 | -1.15 | -1.35 | 0.0216 | -0.194 | -0.2 | -0.0511 | 1.99 | 2.69
9 | C=C(COC)/C(=C/C[C@H](OC(C)=O)c1ccc(CO)o1)c1cnc2ccccc2c1 | 1.05 | 0.0967 | 0.131 | -1.03 (inactive) | 0.979 | 1.29 | 0.477 | 1.48 | 0.639 | 1.61 | 0.729 | -1.18 | 0.149 | 0.143 | -0.387 | -0.0445 | 0.0893 | 0.186 | 0.845 | 2.83
10 | CN1C=C(C(=O)OCCS(C)(=O)=O)C(C(=O)OCCS(C)(=O)=O)=CC(CCCO)=CC1c1cccs1 (stereo not given) | -0.122 | -0.18 | -0.707 | -0.601 (inactive) | 0.395 | 0.891 | 0.56 | 0.663 | 0.537 | -0.558 | 0.358 | -0.911 | 0.716 | -0.524 | -0.676 | -0.0161 | -0.0011 | -0.036 | 0.151 | -0.515
11 | CCCCC(=C=CC[C@H](O)c1cccc(OCCO)c1)CCO | 0.674 | -0.0104 | 0.287 | -0.261 (inactive) | 0.0392 | -0.558 | -0.932 | -0.764 | -0.263 | 1.07 | -0.397 | -1.21 | -0.497 | -0.357 | -0.0182 | -0.0462 | 0.0639 | 0.0511 | 0.338 | 0.629
12 | CC(C)C[C@@H]1NC(=O)[C@@H]2C[C@H](C(=O)NCCCCCNC(=O)CS)[C@H](c3cccc(OCCO)c3)N2C1=O | 1.68 | 0.588 | 0.619 | -1.15 (inactive) | 0.654 | 1.32 | 0.717 | 0.921 | 0.741 | 0.947 | 0.64 | 0.568 | 0.581 | 0.942 | 0.0355 | -0.0236 | 0.242 | 0.418 | 1.25 | 2.72
13 | CC(C)N1C(=O)c2ccccc2[C@@H](C(=O)NCc2ccccc2)[C@@H]1c1ccc(CO)cc1 | 1.05 | 0.326 | 0.932 | -0.242 (inactive) | -0.844 | 0.192 | -0.183 | -0.0398 | -0.319 | 0.481 | 0.319 | 0.313 | -0.514 | -0.808 | 0.306 | -0.178 | -0.203 | 0.198 | 0.481 | -1.92
14 | C/C=C/[C@@H](CCn1cc(CCO[Si](C(C)C)(C(C)C)C(C)C)nn1)[Si](C)(C)c1ccc(OC)cc1 | -0.82 | -0.941 | -0.34 | -2.83 (inactive) | -1.03 | -0.918 | -2.01 | -1.72 | -1.03 | 1.01 | -0.77 | -0.918 | -0.426 | -2.98 | -2.87 | -0.182 | -0.323 | -0.866 | -0.24 | -1.25
15 | COCCCNC(=O)[C@@]1(C)c2ccccc2C(=O)N(Cc2cc(F)cc(C(F)(F)F)c2)[C@H]1c1ccc(CO)cc1 | 0.938 | 0.612 | 0.862 | -0.112 (inactive) | 0.22 | -0.611 | -1.79 | -1.69 | -2.23 | -0.39 | -0.762 | 0.67 | -1.88 | -0.416 | 0.49 | -0.178 | -0.0769 | -0.144 | 0.0999 | -1.97
16 | C=C(C1=CCN(S(=O)(=O)c2ccc(C)cc2)C1)[C@@H](OC(C)=O)[C@@H]1CCCN1S(=O)(=O)c1ccccc1[N+](=O)[O-] | 1.55 | -0.362 | -0.254 | -3.24 (inactive) | 0.0611 | -0.297 | -0.0578 | -0.114 | -0.239 | 1.2 | -0.38 | -4.62 | -0.0476 | -0.765 | -0.856 | -0.208 | 0.0469 | 0.353 | 0.156 | -1.48
